What follows are compounds tested against Nicotinamide N-methyltransferase (Homo sapiens) (UniProt P40261) (assay: Confirmatory Screen for Target Class Profiling of Small Molecule Inhibitors of Methyltransferases (AID 1745852)). Conditions: MTase-Glo luminescence, SAH detection, recombinant enzyme; measured here: NNMT max response; stronger effect = lower value.
Sequence of Nicotinamide N-methyltransferase (Homo sapiens) (P40261 whole entry, looked up): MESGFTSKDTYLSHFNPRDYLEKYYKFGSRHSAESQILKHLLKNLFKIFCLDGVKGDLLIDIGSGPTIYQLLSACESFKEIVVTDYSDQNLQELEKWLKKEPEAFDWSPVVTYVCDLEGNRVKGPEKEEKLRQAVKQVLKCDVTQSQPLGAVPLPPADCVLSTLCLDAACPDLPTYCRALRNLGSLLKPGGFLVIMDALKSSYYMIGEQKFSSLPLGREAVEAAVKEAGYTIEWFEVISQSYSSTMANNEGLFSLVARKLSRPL

SMILES	activity [%]
Cc1cnc(Nc2ccc(CN3CCOCC3)cc2)nc1Nc1cccc(S(=O)(=O)NC(C)(C)C)c1	-43.5
CCOC(=O)[C@@H](N)Cc1ccc(-c2cc(O[C@H](c3ccc(Cl)cc3-n3ccc(C)n3)C(F)(F)F)nc(N)n2)cc1	-31.8
Cc1cnc(Nc2ccc(N3CCN(C)CC3)cc2)nc1Nc1cccc(S(=O)(=O)NC(C)(C)C)c1	-15.4
N#Cc1c(C2CCNCC2)cc(-c2c(O)cccc2OCC2CC2)nc1N	-55.9
c1ccc2c(Oc3nc(Nc4ccc(N5CCOCC5)cc4)c4ncn(C5CCCCC5)c4n3)cccc2c1	-22.9
CN1CCc2c(c3ccccc3n2Cc2ccc(C(=O)NO)cc2)C1	-7.28

Source: PubChem BioAssay (NCATS)
